# Laboratory results from PubChem BioAssay AID1236 (Emory University Molecular Libraries Screening Center, 2008).
# Out of some 220,000 compounds screened, about 800 (0.36%) were called active. The list comes from a sample in which actives are over-represented; it also holds similar structures and randomly drawn compounds. Unmarked numbers belong to inactive results.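 How the source made its calls: active means inhibition above about 50% (limit read from the data); inactive means the rest.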
# Tested on: calpain II (m-calpain), Sus scrofa
# Assay: inhibitors of pig calpain II, primary screen, biochemical, fluorogenic peptide substrate, 1536-well (AID 1236)
# Conditions: purified calpain II, 30 min, at 16 µM, active compounds read high
row,SMILES,inhibition
1,NC(N)=N/N=C/c1ccc(OCc2ccc(Cl)cc2Cl)cc1,61.9% (active)
2,Cc1ccccc1C(=O)OC1OC(=O)C(Cl)=C1Nc1ccccc1 (stereo unspecified),-2.86%
3,Cc1sc2nc(COC(=O)C(NC(=O)c3ccc(Cl)cc3Cl)C(C)C)[nH]c(=O)c2c1C (stereo unspecified),-7.99%
4,Cc1cc(-c2ccc(/C=N/n3cnnc3)o2)c([N+](=O)[O-])cc1C,34.4%
5,Cc1ccc(-n2ncc3c(Nc4cccc(C(=O)O)c4)ncnc32)cc1,10.2%
6,NCCCCCC(=O)N/N=C/c1ccc2nccnc2c1,-3.28%
7,O=C(NC(=S)Nc1cccc2c(O)cccc12)c1cccc(Br)c1,-4.46%
8,Nc1ccc(Cl)c(S(=O)(=O)Nc2ccccc2Cl)c1,-15%
9,CC(C)(C)NC(=O)C(=O)NN=C1CCCCCCC1,-5.09%
10,C/C(=N\NC(=S)NC(C)C)c1ccc(C(C)(C)C)cc1,6.32%
11,Nc1ccccc1Sc1ccc(C(F)(F)F)cc1[N+](=O)[O-],87.2% (active)
12,Cc1ccc(NC2=C(Cl)C(=O)OC2OC(=O)c2ccccc2C)cc1 (stereo unspecified),66.5% (active)
13,C=CCNc1nc(Nc2ccc(Cl)cc2)nc(OC)n1,-20.2%
14,Nc1cc(C(F)(F)F)ccc1N1CCOCC1,-2.56%
15,COc1cc(-n2c(C)nc3cc(C(=O)NCc4ccco4)ccc32)cc(OC)c1OC,8.54%
16,O=P(O)(CP(=O)(c1ccccc1)c1ccccc1)c1ccccc1O,-11.7%
17,COc1cc(N/C=C2\CC(=O)NC(C)=C2C#N)cc(OC)c1OC,-145%
18,CCOC(=O)c1cc2c(=O)n3ccccc3nc2n(CC(C)C)c1=NC(=O)c1c(-c2c(F)cccc2Cl)noc1C,-60.6%
19,CC1=NNC(=O)C1CCC(=O)N/N=C(\C)c1ccc(Cl)cc1 (stereo unspecified),-20.4%
20,O=C(COc1ccc(S(=O)(=O)N2CCCCC2)cc1)NCc1ccccn1,-4.04%
21,O=c1cc(O)c(-c2cccc(C(F)(F)F)c2)c(Cl)[nH]1,27.3%

row,SMILES,inhibition
1,COc1ccc(C(=O)Nc2ccc(S(=O)(=O)Nc3onc(C)c3C)cc2)cc1OC,29.6%
2,O=[N+]([O-])c1ccc(N2CCSCC2)cc1O,2.99%
3,COC(=O)c1sccc1NC(=O)CC1C(=O)NCCN1C(=O)Nc1ccc(F)cc1F (stereo unspecified),-15.5%
4,CSCc1cc(N(C)C)nc(SCc2ccc(Cl)cc2Cl)n1,8.94%
5,CC1=NN(c2ccccc2)C(=O)C1C(=O)c1ccc([N+](=O)[O-])cc1 (stereo unspecified),2.01%
6,COc1cccc2cc(S(=O)(=O)c3ccc(C)cc3)/c(=N/NS(=O)(=O)c3ccc(C)cc3)oc12,-24.9%
7,Cc1ccc(Cl)cc1-c1ccc(/C=N/n2cnnc2)o1,4.96%
8,COc1cc2sc(C)nc2cc1C,2.42%
9,O=C(OCc1ccc(Br)cc1)c1cccc(-c2nnc(-c3ccccc3)o2)c1,-6.16%
10,CNC(=O)c1csc(Cc2c(Cl)sc3ccc(Cl)cc23)n1,0.86%
11,O=C(COC(=O)c1ccc(Cl)nc1)NCc1cccs1,13.2%
12,CC1(C)CCSC(/C=C/c2ccccc2)=N1,-19.7%
13,CC1CC1C(=O)OCC(=O)c1c(N)n(C)c(=O)n(C)c1=O (stereo unspecified),3.06%
14,O=C(Oc1cccnc1)c1cc2ccccc2oc1=O,-6.4%
15,Cc1ccc(N2CCN(C3=NC(=O)/C(=C\c4cccs4)S3)CC2)cc1,76.7% (active)
16,CCc1cc(-c2n[nH]c(=S)n2CC(C)C)cs1,44.2%
17,Oc1c(Cl)cc(Cl)c(Cl)c1Cc1c(O)c(Cl)cc(Cl)c1Cl,109% (active)
18,O=C(CN1C2=NCCN2c2ccccc21)c1cccs1,-7.58%
19,CCOC(=O)CN/C=C(\C#N)c1ccc(F)cc1,-15.5%
20,CCS(=O)(=O)c1cc([N+](=O)[O-])c(Sc2ccccc2N)s1,3.47%
21,NCCCC[C@@H]1NC(=O)[C@H](CCC(=O)O)NC(=O)c2cc([N+](=O)[O-])cc(I)c2NCC[C@@H](C(N)=O)NC1=O,-13.1%

row,SMILES,inhibition
1,Cc1nc(-c2ccccc2)sc1C(=O)/C=C/c1ccccc1,-0.94%
2,CS(=O)(=O)c1ccc2nc(NC(=O)c3ccc(Cl)nc3)sc2c1,8.84%
3,Cc1ccnc(NC(=O)Cn2ccc([N+](=O)[O-])n2)c1,-9.6%
4,COCCN(Cc1cc2cc3c(cc2nc1Cl)OCO3)C(=O)c1cccc(C)c1,24.9%
5,CC1(C)OC(=O)C(=CSc2ccc(C(C)(C)C)cc2)C(=O)O1,-10.7%
6,O=c1cc(CSc2ccc(Cl)cc2)nc(N2CCOCC2)[nH]1,-33.8%
7,Clc1ccc(-c2nnc(SCc3nc4ccccc4s3)o2)cc1,8.94%
8,O=c1cc(N2CCCCC2)c(-c2ccccc2)nn1Cc1cccc(F)c1,55.9% (active)
9,COc1cc(S(=O)(=O)N(Cc2cccs2)C2CC2)ccc1-n1cnnn1,26%
10,O=C(c1cccc(S(=O)(=O)Nc2ccccc2Cl)c1)N1CCN(C(=O)c2ccco2)CC1,10.2%
11,C/C(=N\OCC(=O)O)c1ccc(Cl)cc1,25.9%
12,Cn1c(N)c(C(=O)COC(=O)c2cnc(Cl)c(Cl)c2)c(=O)n(C)c1=O,69% (active)
13,CCOc1ccc(/C=N/OCC(=O)NCc2cccs2)cc1,3.21%
14,CCCCSc1nc2ccccc2[nH]1,-22.6%
15,COc1cc(NC(=O)c2ccccc2NS(=O)(=O)c2ccc(Cl)s2)cc(OC)c1,-32.1%
16,Oc1c(Br)cc(/C=N/NC(=S)NCC2CCCO2)cc1Br (stereo unspecified),-20.7%
17,C#CCSc1nnc(-c2sc3ccccc3c2Cl)o1,50.5% (active)
18,O=c1c2ccccc2c(-c2ccccc2)nn1Cc1ccccc1,11.2%
19,CCCc1cc(-c2n[nH]c(=S)n2Cc2ccccc2)cs1,67.9% (active)
